Data: ChEMBL document CHEMBL4513216, “Probing the Open Global Health Chemical Diversity Library for Multistage-Active Starting Points for Next-Generation Antimalarials” (ACS Infect Dis, 2020)
The whole screen tested about 68,000 compounds, of which about 2,700 (4%) showed an effect of 50% or more. This excerpt belongs to a sample that is enriched for strong results.

Each molecule was assayed on Plasmodium berghei (assay: Screen against P. berghei liver stage (PbLuc), transformed with Luciferase, at 2uM). Conditions: tested at 2 uM.
Assay type: functional, HepG2

SMILES	INHIBITION [%]
COc1ccc(CS(=O)(=O)CC(=O)NCC2CC2)cc1F	29.89
COc1ccc(CN2CC[C@H]3O[C@@H](C(=O)NCC4CC4)CC[C@H]32)cc1	44.4
CC(C)Nc1cc(N2CCC(n3cc(CCO)nn3)CC2)ncn1	69.71
Cn1nc(-c2ccccc2)cc1[C@H]1CN2CC[C@H]1C[C@@H]2CNS(C)(=O)=O	62.25
CN(Cc1cccnc1)C(=O)NC1CCN(Cc2ccccn2)CC1	-37.28
CCCn1nc(C(=O)N2CCCC2c2noc(C)n2)ccc1=O (configuration not stated)	-17.18
COc1cc(C2c3c(n[nH]c3C)N=C3COC(=O)C32)cc2c1OCO2 (configuration not stated)	-41.64
COc1cccc(CN(C)Cc2cc(C#N)ccc2F)c1OC	56.49
Cc1nsc(NC2CCOC3(CCCCC3)C2)n1 (configuration not stated)	62
Cc1ncsc1CN(Cc1ccccc1)Cc1ncc[nH]1	-43.51
CCOc1ccc(CNC(=O)c2cnc(OC)nc2)cc1	58.98
Cc1ccc(N2CCC(C(=O)O)(n3ccc(C(C)C)n3)CC2)nn1	-12.36
CC(=O)Nc1ccc(C(=O)N(C)Cc2cccc(F)c2)s1	45.05
NC(=O)c1nc(CN2CCOC(C(F)(F)F)C2)no1 (configuration not stated)	43.91
COc1ccc2c(C)c(C(=O)NC3CCN(S(C)(=O)=O)CC3)oc2c1	11.9
CSCCCN1CCC(c2nnc(Cn3ccnc3)n2C2CC2)CC1	54.29
CC(NC(=O)Cc1cccs1)(C(N)=O)c1cccc(Cl)c1 (configuration not stated)	-18.59
O=C1CN(C(=O)c2cc(-c3ccco3)nc3c(Cl)cccc23)CCN1	38.83
CS(=O)(=O)CCC(=O)Nc1ccsc1	10.22
Cc1cc(=O)n(C)cc1NC(=O)CC1CCC1	-54.44
CC(C)N1CCN(C(=O)c2ccccc2NCc2cccnc2)CC1	8.73
COc1ccc(CN2C[C@@H]3OCCN(CCN4CCCC4)[C@@H]3C2)cc1	28.85
CC(C)c1nn(C)c(N(C)C)c1CNCc1ccc(N(C)C)nc1	-4.43
COc1ccc(C2=CCN(C(=O)C3CCC3)CC2)cc1	-17.31

SMILES	INHIBITION [%]
CC(C)Cc1noc(-c2ccc(NCc3noc(C(C)C)n3)nc2)n1	42.17
CC(C)(C)n1ncc2c1CCCC2NCc1ccc2c(c1)OCCO2 (configuration not stated)	-12.39
Cc1occc1C(=O)N1CCC2(CCC(=O)N(CC(N)=O)C2)CC1	-26.32
COc1ncccc1CNCc1c(C)nn(C)c1N(C)C	11.2
CS(=O)(=O)c1cn[nH]c1C1CCCCN1C(=O)c1cnccn1 (configuration not stated)	17.39
O=C(NCc1nn(-c2ccccc2)c2c1CCC2)NC1CCC(O)CC1 (configuration not stated)	-43.23
O=S(=O)(Cc1c(F)cccc1Cl)NCCCN1CCCCCC1	53.19
Cc1n[nH]cc1C(=O)NCc1cccnc1N1CCc2ccccc2C1	18.63
CC(=O)N1CCC(c2cnc(-c3c(C)nn(C)c3C)cn2)CC1	34.06
CC(NCC1CCN(CCO)CC1)c1cccnc1 (configuration not stated)	-4.09
NC(=O)N1CCCN(CCCSCc2ccccc2)CC1	-16.28
CN(C)C(=O)n1c(C(=O)NC(C)(C)CO)cc2c1c1ccccc1n2C	50.35
CN1CCC(c2cccc(CCC(=O)NCC(N)=O)n2)CC1	7.64
CC(CCN(C)C)NC(=O)c1cccc(C(F)(F)F)c1F (configuration not stated)	52.38
Cc1ncsc1CN1C[C@@H]2CC[C@H]1CN(Cc1ccccc1)C2	15.68
CS(=O)(=O)Cc1nc(CN2CC=C(c3ccccc3)CC2)cs1	-4.26
CSCCC(NC(N)=O)C(=O)NCc1cnn(-c2ccccc2)c1 (configuration not stated)	-12.03
COc1ccc(OCc2noc(CN(C)C3CCS(=O)(=O)C3)n2)cc1 (configuration not stated)	57.91
COc1ccc(CC(=O)N2CC[C@H](CO)[C@H](O)C2)c(OC)c1	26.93
CCCOC1CCCN(C(=O)c2cnc(-c3csc(C)n3)nc2O)C1 (configuration not stated)	-20.84
Cc1cc(C(=O)N2CCOC[C@H](Oc3cnccn3)C2)c(C(F)(F)F)o1	52.91
CC(C(=O)NCCOc1cccc(Cl)c1)n1cncn1 (configuration not stated)	56.67
Cc1cc(CNCc2c(C(C)C)nn(C)c2N2CCOCC2)no1	22.16
CC(C)c1ncc(CN2C[C@@H](CN3CCC(O)CC3)[C@@H](CO)C2)cn1	-142.15

SMILES	INHIBITION [%]
O=C(c1ncoc1C1CC1)N1CCCN(CCCc2ccccc2)CC1	26.3
O=C(O)[C@]12CCCN(Cc3ccccc3)C[C@H]1CN(c1ncccn1)C2	-0.75
O=C(CCn1cccn1)N1CCC(C2CCN(c3ncccn3)CC2)C1 (configuration not stated)	52.08
COc1ccc(CN2CCn3cc(CN4CCCCC4)nc3C2)cc1	-5.87
COc1ccc(C2CN(c3cc(C)ncn3)CCN2C(C)=O)cc1 (configuration not stated)	-28.43
CC(NC(=O)CCn1cccn1)c1cccs1 (configuration not stated)	-38.35
Cc1nn(C)c(N(C)C)c1CNCCC(=O)NC1CCCCC1	68.24
c1csc(CN2Cc3[nH]nc(COCC4CC4)c3C2)c1	58.98
Cc1c(C(=O)NCC(C)(C)S(C)(=O)=O)cccc1-c1ccccn1	-62.92
CCN1CCCC1CNC(=O)CCc1cccs1 (configuration not stated)	9.27
CCc1nnc2n1CCN(Cc1ncc(-c3ccc(F)cc3)o1)C2	1.6
O=C(CN1C(=O)CCNC1=O)N1CCC2(CCc3ccccc32)CC1	12.3
O=c1oc(-c2cccs2)nn1CC(O)c1ccccc1F (configuration not stated)	34.89
Cn1cccc1CCC(=O)N1CCC2(CC1)c1ccccc1CC2O (configuration not stated)	-57.12
CN1CCN(Cc2ccc(-c3ccc(-c4ccn[nH]4)cc3)nc2)CC1	-35.16
CCCSCC(=O)N1CCC2(CC1)CC(c1ccccc1)CN(C)C2 (configuration not stated)	33.16
CCN(CC)c1nc(Nc2cccc(C(C)O)c2)nc2ccccc12 (configuration not stated)	6.9
Cc1ncsc1-c1nnc(C2CCN(Cc3cccc(F)c3F)CC2)o1	35.56
COC[C@H](C)Nc1cc(C)c2ccc(SC)cc2n1	45.56
CC(C)n1nc(O)c2c1NC(=O)CSC2c1cnn(C)c1 (configuration not stated)	6.9
CC(C)c1nc(C2CCCN(C(=O)Cn3ccccc3=O)C2)no1 (configuration not stated)	40.88
CC(C)CC(CNC(=O)NCc1cc[nH]n1)N1CCOCC1 (configuration not stated)	40.29
CNC(=O)N1CC[C@@H]2CN(Cc3cccnc3)S(=O)(=O)[C@@H]2CC1	-23.02
Cc1ccc(S(=O)(=O)N[C@H](CO)C(C)C)cc1N(C)C	-94.5
